Calls of active or inactive are those of the source. Unless noted, the rule behind the calls is not given here.
Experiments:
[1] = compounds binding Alexa647 anti-His antibody – biochemical, small-molecule microarray, 635 nm fluorescence, artefact control for SMM control protein annotation, primary screen (AID 1128); conditions: higher = more signal;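 note: score merges feature fluorescence with signal-to-noise for each printed compound spot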
[2] = tested on: Human papillomavirus type 1a E7 protein (residues 1-88); test: HPV1a E7 small-molecule binders, primary screen, biochemical, small-molecule microarray, residues 1-88, 635 nm (AID 1129); conditions: small-molecule microarray binding, fluorescence 635 nm; higher = more signal
[3] = molecular target: Focal adhesion kinase 1 (Homo sapiens) (UniProt Q05397); test: PTK2 protein binding on printed compound slides – biochemical, small-molecule microarray, 635/667 nm fluorescence, BSA, DTT, primary screen (AID 1130); conditions: 635 nm fluorescence, higher = more signal;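 note: composite of spot emission at 667 nm and signal to noise over triplicate slides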
Chain of Focal adhesion kinase 1 (Homo sapiens) (Q05397 whole entry, looked up): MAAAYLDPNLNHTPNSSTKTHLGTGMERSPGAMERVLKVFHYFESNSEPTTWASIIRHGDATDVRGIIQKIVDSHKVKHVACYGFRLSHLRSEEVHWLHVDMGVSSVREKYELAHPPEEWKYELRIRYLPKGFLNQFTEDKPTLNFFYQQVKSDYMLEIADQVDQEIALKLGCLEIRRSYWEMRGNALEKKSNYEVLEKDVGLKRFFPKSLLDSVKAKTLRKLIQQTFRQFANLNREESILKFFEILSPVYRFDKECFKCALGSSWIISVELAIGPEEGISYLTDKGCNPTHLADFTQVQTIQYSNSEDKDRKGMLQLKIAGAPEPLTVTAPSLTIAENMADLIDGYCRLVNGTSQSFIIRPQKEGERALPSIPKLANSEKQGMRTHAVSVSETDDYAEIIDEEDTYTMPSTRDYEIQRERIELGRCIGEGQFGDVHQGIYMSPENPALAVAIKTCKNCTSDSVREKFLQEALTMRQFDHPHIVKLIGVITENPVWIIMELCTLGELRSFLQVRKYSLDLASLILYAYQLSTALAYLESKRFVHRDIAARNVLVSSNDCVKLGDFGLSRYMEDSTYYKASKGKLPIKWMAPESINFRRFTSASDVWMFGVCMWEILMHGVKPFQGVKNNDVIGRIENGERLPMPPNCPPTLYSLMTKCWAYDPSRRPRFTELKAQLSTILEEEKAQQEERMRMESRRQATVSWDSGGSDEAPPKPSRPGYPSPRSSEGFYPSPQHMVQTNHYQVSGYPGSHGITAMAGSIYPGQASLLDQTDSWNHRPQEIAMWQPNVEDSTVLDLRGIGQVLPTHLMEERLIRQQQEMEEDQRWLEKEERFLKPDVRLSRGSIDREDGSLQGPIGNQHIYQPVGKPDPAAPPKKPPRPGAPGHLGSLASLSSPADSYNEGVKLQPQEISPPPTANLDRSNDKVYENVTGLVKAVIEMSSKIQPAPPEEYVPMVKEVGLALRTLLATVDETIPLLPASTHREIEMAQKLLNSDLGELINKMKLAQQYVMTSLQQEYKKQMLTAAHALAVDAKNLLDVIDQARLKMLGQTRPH

[4] = tested on: Fibrinogen (Alexa647-labelled); test: Alexa647-fibrinogen binding to printed small molecules – biochemical, small-molecule microarray, 635/667 nm fluorescence, artefact control for SMM control-protein annotation, profiling panel (AID 1131); conditions: fibrinogen-A647 binding fluorescence, higher = more signal;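 note: z-score merges 667 nm fluorescence with per-spot signal-to-noise over triplicate slides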
[5] = molecular target: Follistatin (Homo sapiens) (UniProt P19883); test: FST protein binding to printed compounds – biochemical, small-molecule microarray, 635/667 nm fluorescence, primary screen (AID 1132); conditions: 635 nm fluorescence, higher = more signal
Chain of Follistatin (Homo sapiens) (P19883 whole entry, looked up): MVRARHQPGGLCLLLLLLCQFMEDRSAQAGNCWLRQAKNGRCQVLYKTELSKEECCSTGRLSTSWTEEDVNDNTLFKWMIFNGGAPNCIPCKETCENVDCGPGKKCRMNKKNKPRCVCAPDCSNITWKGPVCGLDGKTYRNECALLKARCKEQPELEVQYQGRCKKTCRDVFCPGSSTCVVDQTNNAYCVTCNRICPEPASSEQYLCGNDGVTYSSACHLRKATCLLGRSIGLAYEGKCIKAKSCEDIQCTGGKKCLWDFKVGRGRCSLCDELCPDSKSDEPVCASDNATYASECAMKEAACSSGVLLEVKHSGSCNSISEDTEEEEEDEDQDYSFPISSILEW

[6] = molecular target: Fibroblast growth factor 2 (Homo sapiens) (UniProt P09038); test: basic fibroblast growth factor binding to printed compounds – biochemical, small-molecule microarray, 635/667 nm fluorescence, primary screen (AID 1133); conditions: FGF2, fluorescence 635/667, higher = more signal
Chain of Fibroblast growth factor 2 (Homo sapiens) (P09038 whole entry, looked up): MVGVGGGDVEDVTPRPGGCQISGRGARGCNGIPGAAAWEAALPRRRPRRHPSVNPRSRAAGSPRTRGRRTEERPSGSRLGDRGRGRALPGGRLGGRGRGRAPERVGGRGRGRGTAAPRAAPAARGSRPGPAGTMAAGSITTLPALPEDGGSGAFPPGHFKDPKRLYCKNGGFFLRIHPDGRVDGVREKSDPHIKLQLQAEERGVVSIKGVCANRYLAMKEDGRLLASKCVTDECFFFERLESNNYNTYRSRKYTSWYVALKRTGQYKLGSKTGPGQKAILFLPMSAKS

[7] = JC-1 mitochondrial potential readout, lung cancer cells – cell-based, A549, JC-1 fluorescence, basal, 24 h, 100 nL, profiling panel (AID 1138); conditions: higher = more signal;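 note: A549 lung adenocarcinoma cells under basal conditions with no added stimulus; test concentration not given here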
Lefty1 = Lefty1 protein binding to printed compounds – biochemical, small-molecule microarray, 635/667 nm fluorescence, primary screen (AID 1139); conditions: fluorescence 635/667, higher = more signal
[8] = tested on: wheat germ agglutinin (Triticum aestivum), Alexa647-labelled; test: Alexa647-WGA lectin binding to printed small molecules – biochemical, small-molecule microarray, 635/667 nm fluorescence, artefact control for SMM control-protein annotation, profiling panel (AID 1140); conditions: WGA-A647 binding, 635 nm fluorescence, higher = more signal;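 note: score merges 667 nm feature emission with signal to noise over triplicate slides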
[9] = molecular target: Luciferin 4-monooxygenase (Photinus pyralis) (UniProt P08659); test: inhibition of purified Photinus pyralis luciferase – biochemical, luminescence, purified enzyme, 2006 set, primary screen (AID 1141); conditions: purified firefly luciferase, SteadyGlo luminescence, 30 min; higher = more signal, called active from +8 up or from −8 down;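 note: cell-free assay with purified firefly luciferase at 100 ng per well in PBS; test concentration not given here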
Chain of Luciferin 4-monooxygenase (Photinus pyralis) (P08659 whole entry, looked up): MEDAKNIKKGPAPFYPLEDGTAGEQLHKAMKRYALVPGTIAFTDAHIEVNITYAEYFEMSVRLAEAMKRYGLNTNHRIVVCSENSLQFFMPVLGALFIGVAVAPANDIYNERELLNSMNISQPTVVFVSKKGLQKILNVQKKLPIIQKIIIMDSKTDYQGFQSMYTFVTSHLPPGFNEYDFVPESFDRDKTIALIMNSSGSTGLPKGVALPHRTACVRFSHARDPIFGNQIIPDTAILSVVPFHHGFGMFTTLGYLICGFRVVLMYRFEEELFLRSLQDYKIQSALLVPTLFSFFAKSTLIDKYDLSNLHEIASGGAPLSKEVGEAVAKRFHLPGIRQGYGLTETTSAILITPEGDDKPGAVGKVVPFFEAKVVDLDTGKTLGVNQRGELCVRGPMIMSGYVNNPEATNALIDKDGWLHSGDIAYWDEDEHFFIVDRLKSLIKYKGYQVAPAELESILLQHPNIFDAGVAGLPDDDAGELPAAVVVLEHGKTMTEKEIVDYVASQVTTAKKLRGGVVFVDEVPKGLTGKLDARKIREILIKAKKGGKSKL

[10] = tested on: Wnt5a (protein binding on small-molecule microarray); test: small molecules binding Wnt5a protein – biophysical, small-molecule microarray, 635/667 nm fluorescence, primary screen (AID 1142); conditions: 635 nm fluorescence, higher = more signal;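 note: fluorescence read at 667 nm with signal to noise per printed feature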
[11] = ATP-based viability of Huh7 replicon cells – cell-based, CellTiter-Glo luminescence, basal, 48 h, cytotoxicity control for HCV replication inhibitor project, primary screen (AID 1143); conditions: higher = more signal, called active from +8 up or from −8 down;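 note: Huh7 hepatoma cells carrying a hepatitis C replication reporter with no stimulus; test concentration not given here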
[12] = Pseudomonas biofilm growth suppression – PAO1 strain, BacTiter-Glo luminescence, LB-PBS, primary screen (AID 1144); conditions: P. aeruginosa PAO1 biofilm, 12 h, higher = more signal
[13] = basal CRE-LacZ reporter activity in PC12 – cell-based, unstimulated, primary screen (AID 1145); conditions: no forskolin, luminescence, 4.5 h, higher = more signal, called active from +8 up or from −8 down
[14] = forskolin-driven CRE-LacZ activity in PC12 – cell-based, CRE-LacZ reporter, forskolin-stimulated, primary screen (AID 1146); conditions: luminescence, 4.5 h, higher = more signal, called active from +8 up or from −8 down;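 note: PC12 cells with 6xCRE LacZ reporter stimulated by forskolin 10 µM; beta-galactosidase reporter signal reflecting CREB driven transcription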
[15] = molecular target: Streptavidin (Streptomyces avidinii) (UniProt P22629); test: compounds binding control protein streptavidin – biophysical, small-molecule microarray, 635/667 nm fluorescence, artefact control for SMM compound annotation, primary screen (AID 1147); conditions: higher = more signal;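 note: signal reflects streptavidin binding to arrayed compounds as a control protein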
Chain of Streptavidin (Streptomyces avidinii) (P22629 whole entry, looked up): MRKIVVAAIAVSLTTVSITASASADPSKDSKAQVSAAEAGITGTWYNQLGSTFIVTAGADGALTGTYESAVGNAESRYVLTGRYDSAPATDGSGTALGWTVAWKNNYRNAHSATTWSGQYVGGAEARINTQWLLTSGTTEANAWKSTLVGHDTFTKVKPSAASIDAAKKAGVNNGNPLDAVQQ

[16] = probe aInhba binding on compound microarray – biochemical, small-molecule microarray, 635/667 nm fluorescence, primary screen (AID 1148); conditions: higher = more signal;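 note: score merges 667nm spot fluorescence with signal-to-noise for antibody binding to printed compounds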
Torsin-1A (Homo sapiens) [17] = molecular target: Torsin-1A (Homo sapiens) (UniProt O14656); test: TOR1A wild-type binding on microarray – cell lysate, small-molecule microarray, lysate, 635/667 nm, primary screen (AID 1149); conditions: COS7 hTOR1A-WT lysate, 635 nm fluorescence, higher = more signal
Chain of Torsin-1A (Homo sapiens) (O14656 whole entry, looked up): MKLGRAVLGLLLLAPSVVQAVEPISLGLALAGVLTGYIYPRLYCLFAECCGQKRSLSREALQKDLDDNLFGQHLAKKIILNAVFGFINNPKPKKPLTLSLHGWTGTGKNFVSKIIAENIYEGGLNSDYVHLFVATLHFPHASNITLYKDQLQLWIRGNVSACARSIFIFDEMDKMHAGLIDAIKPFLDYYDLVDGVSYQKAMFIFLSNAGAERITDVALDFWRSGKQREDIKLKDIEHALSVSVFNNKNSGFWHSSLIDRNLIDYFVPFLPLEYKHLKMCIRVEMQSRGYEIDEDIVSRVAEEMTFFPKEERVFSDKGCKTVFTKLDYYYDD

Torsin-1A (Homo sapiens) [18] = molecular target: Torsin-1A (Homo sapiens) (UniProt O14656); test: torsin A mutant lysate binding on microarrays – cell lysate, small-molecule microarray, COS7 lysate, 635/667 nm fluorescence, primary screen (AID 1150); conditions: COS7 hTOR1A mutant lysate, 635 nm fluorescence, higher = more signal;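 note: score pools 667 nm emission and signal to noise measuring lysate protein binding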
[19] = tested on: Sonic hedgehog protein (Shh); test: Sonic hedgehog microarray binding compounds – biochemical, small-molecule microarray, 635/667 nm fluorescence, primary screen (AID 1151); conditions: 635 nm fluorescence, higher = more signal;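 note: Shh protein binding to compounds spotted on small-molecule microarray slides; score combines spot fluorescence intensity with signal-to-noise across triplicate slides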

Compound | composite z-score [1] | composite z-score [2] | composite z-score [3] | composite z-score [4] | composite z-score [5] | composite z-score [6] | z-score [7] | composite z-score (Lefty1) | composite z-score [8] | z-score [9] | composite z-score [10] | z-score [11] | z-score [12] | z-score [13] | z-score [14] | composite z-score [15] | composite z-score [16] | composite z-score (Torsin-1A (Homo sapiens) [17]) | composite z-score (Torsin-1A (Homo sapiens) [18]) | composite z-score [19]
COCCOC(=O)N1C(=O)[C@@]2(c3cc(C#Cc4ccc(OC)cc4)ccc31)[C@H](c1ccc(O)cc1)N1[C@H](c3ccccc3)[C@H](c3ccccc3)OC(=O)[C@H]1[C@@H]2C(=O)NC[C@H](O)c1ccccc1 | 0.522 | 1.22 | -0.0575 | 0.994 | 1.3 | 1.4 | -1.51 | 1.33 | 0.623 | 1.05 (inactive) | 0.763 | -3.94 (inactive) | -0.88 (inactive) | -1.15 (inactive) | 0.7 (inactive) | 0.452 | -0.0259 | 0.105 | 1.07 | 2.05
COc1ccc(C(=O)O[C@H]2CC[C@]3(C)C4=C(CCC3C2(C)C)[C@]2(C)CC[C@H]([C@H](C)CCCC(C)C)[C@@]2(C)CC4)cc1 (stereo not given in full) | 0.541 | 0.607 | -0.0307 | 0.206 | 0.625 | 0.483 | 1.41 | 0.493 | 0.103 | -0.384 (inactive) | 0.314 | -1.02 (inactive) | -1.6 (inactive) | 0.131 (inactive) | -0.634 (inactive) | 0.25 | -0.103 | 0.344 | 0.609 | 1
CC(C)N1C(=O)c2ccccc2[C@](C)(C(=O)NCc2ccccc2)[C@@H]1c1ccc(CO)cc1 | 3.09 | 0.29 | 0.239 | -1.77 | -0.24 | -0.131 | -0.39 | -0.554 | -0.444 | -1.06 (inactive) | -0.111 | -0.139 (inactive) | 0.261 (inactive) | 0.558 (inactive) | -0.074 (inactive) | -0.558 | -0.154 | 1.3 | -0.119 | -0.0391
CCCCCN1CC=CC23O[C@@H]4/C=C\CCCOC(=O)C4[C@H]2C(=O)N(C(CO)C(C)C)[C@@H]3C1=O (stereo not given in full) | -0.208 | -0.376 | -0.295 | -0.796 | 0.0945 | -0.603 | -0.46 | 0.418 | 0.869 | 0.451 (inactive) | 0.175 | -0.0623 (inactive) | -1.6 (inactive) | -0.899 (inactive) | 0.373 (inactive) | -0.739 | -0.128 | -0.731 | -0.436 | 0.976

— PubChem BioAssay
